The source of these data is the supplement of paper PMC6555819.

The test system of the assay is VDR:RXRa (NR concentration 270 nM, RXRa partner concentration 90 nM). Kind of assay: PBM binding z-score (relative to random genomic background probes); higher = stronger binding; sequences stand for … in GC…GCGATTGACAGCGTAGAATGAAGG
The procedure:
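Protein-binding microarray (Agilent 4x180K custom design, double-stranded 60-nt probes: 5' GC cap, 34-nt variable region, 24-nt constant primer region; full probe sequence given). Purified or IVT nuclear receptor:RXRα heterodimers (3:1 NR:RXRα, mostly 270:90 nM) or homodimers were incubated for 1 h in PBS with 2% milk and no ligand, then detected with Alexa488 antibodies. Fluorescence from o1-orientation probes (~5 replicates averaged) was converted to z-scores against 500 random hg19 background probes. Variable regions are seed direct-repeat (DR0–DR5) sites, all their single-nucleotide variants and half-site ablations.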
ATCTCTGGGTAAGACTCAGTTCAGTGAAGAACGC yielded a PBM binding z-score of 0.528.

For CGTCCAAGGTCAAGGCCAGTGAAAGAGACTCGAA, the PBM binding z-score is 3.69.

As to ATATGTAGGTTAAGGGTCATCCAGGTTGGTTCGC, the PBM binding z-score came to 5.91. Consider ACACGGAGGACAAAGGTCAGAGCTACGCCAGTGA, for which the PBM binding z-score is 3.46. For GCGACTGGGGCAAAGTAGGTTACCATAAGGTTGG, the PBM binding z-score was -0.0639. Turning to CCCTACGGGTCAAGGTTATAGCACGGGTGGTACG, the PBM binding z-score amounted to 3.26. Next, CCGAGTAGGTCATGGGGCATTCAGGCAACGGTGA: 2.27; CGTCAAAGTTCCACTAAGGTAACGTAAAGCACGC: 0.211. Take GCAGACAGGTGTAACGCAGGTAACTCAGGGTGGC: the PBM binding z-score was -0.647. ACTACTTGGTCAGCTGAGGTCACACACAATTCGG: the PBM binding z-score was 4.74. On to GCATGTAGGTAATACAAGGTGAAAGTCCGATTGT, for which the PBM binding z-score stood at 0.342. Consider TCTTGTAGATCAACAGGAGGTTAAAAAAGATCGA, for which the PBM binding z-score amounted to 0.744. In the case of CCTAGTTGGTCAGGAGGTCACACCCCGGATATGA, the PBM binding z-score was 3.82. Under CGTCCACGGTCAGCAGGTCAGTGAAAGCGACGTG stands 0.107; under TGAATGAGGTTATATGATCAGGGAACGTTGCAAA, 1.33.

With CCTACTGGGCCAAAAAGGTCATTGAAGCCGATAA, the PBM binding z-score was 4.54.

Take ATCGAAAGCTCGTGAGGTGAGTATACAGAAAGGC: the PBM binding z-score is -0.256. As to CCTACTGGGCCACGAATGGTCATTGATTCAGTGA, the PBM binding z-score was -0.558. Take TAGCCTAGGTCATTGCGCCAGTATAGTACGCATC: the PBM binding z-score is 2.33.

AGAATGAGTTTATTAAGATCAGGGAATTGCGGTC registered a PBM binding z-score of 2.08. Take GCCCGGAGGACAAGGTCAGAGCTTTGTCCGTAGA: the PBM binding z-score was 1.11. For CGTCCAAGGTCAGCAAGTCAGTGAAAGCGACGTG, the PBM binding z-score was determined as 2.93. Take CCTAGCAGGCTAGGGTCACTCAAGCATTTCGCTT: the PBM binding z-score was 2.72.

For the sequence TAGCCTAGATCATGCGGGCCAGTATAGTGTCGGC, the PBM binding z-score is -1.11. The sequence TAGCATAGGTCATTGGGCCAGTATAGTACGCATC displayed a PBM binding z-score of 3.27. As for CCTTACGGGTCACGAGTTTATAGCACGACGAGCG, the PBM binding z-score came to 5.73. Under TCAGACAGTTGAAGGTAACTCAGGTACGCAGTCG stands 1.03.

CTAGCAAGGTGAACAAGGTCGTTGATTACTATTC had a PBM binding z-score of 6.05. ATATGTAGGTTAAGGGTCATTCAGGTTGGTTCGC returned a PBM binding z-score of 5.83. TCTATCAGGCCAGAGGGTCACTCAAGAGGTACGG came in with a PBM binding z-score of 2.03. As to CAAACTAGGTCAGGGTCAAAGTCGGTTTGTGCCA, the PBM binding z-score turned out to be 4.97. The sequence TCATTTAGGTAATACAGGTGAAAGTCGGCATCTA yielded a PBM binding z-score of 1.18. With CCTTACGGCTCACGAGGTTATAGCACGACGAGCG, the PBM binding z-score is 0.412. Next, TCATATAGGTAAACAGTTGAAAGTCCGTAAGTTA: 1.13; ATCGAAAGGTCGACGAGGTGAGTACACACCGTTT: 5.59.

CCTCGGAGGACAACAGGTGGTCAGAGCTGCCAGA returned a PBM binding z-score of -0.645. Under AGTCAAAGTTCACTAGTTAACGTAAGATTCAGCT stands 3.88; under CCTGACGGGTCACTCCAGGTTATAGCATCGGAGT, 3.46; under CCTACTGGGCCAAAAAGATCATTGATGCCGATAA, -0.303. TGAATGAGGTTATAAGATCAGGGACCGTTGCAAA: the PBM binding z-score was found to be 1.25.
